Measured values: the supplement of paper PMC4466140

Experiments:
Assay in all cases: SPOT peptide array binding signal intensity (averaged, normalized) (arbitrary units (background-subtracted, floor 0; scale differs between SH3 domains)); higher = stronger binding of the SH3 domain to the peptide
AgAbp1 = biological target: AgAbp1
Summary of the method: (§1)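 Binding signal refers to normalized, background-subtracted spot intensity averaged over replicates, expressed in arbitrary units that differ between domains. GST-fused SH3 domains from four yeast species were incubated at 10 μg/ml overnight at 4°C on cellulose membranes of synthetic 15-mer peptides with cysteines replaced by serines. Bound protein was detected with anti-GST antibody, an HRP anti-mouse secondary and luminol, and quantified with Genespotter.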

AgBbc1 = biological target: AgBbc1
Summary of the method: as §1

AgBem1-D1 = biological target: AgBem1-D1
Summary of the method: as §1

AgBzz1-D1 = biological target: AgBzz1-D1
Summary of the method: as §1

AgBzz1-D2 = biological target: AgBzz1-D2
Summary of the method: as §1

AgCyk3 = biological target: AgCyk3
Summary of the method: as §1

AgFus1 = biological target: AgFus1
Summary of the method: as §1

AgHof1 = biological target: AgHof1
Summary of the method: as §1

AgHse1 = biological target: AgHse1
Summary of the method: as §1

AgLsb1 = biological target: AgLsb1
Summary of the method: as §1

AgLsb4 = biological target: AgLsb4
Summary of the method: as §1

AgMyo5 = biological target: AgMyo5
Summary of the method: as §1

AgNbp2 = biological target: AgNbp2
Summary of the method: as §1

AgRvs167 = biological target: AgRvs167
Summary of the method: as §1

AgSho1 = biological target: AgSho1
Summary of the method: as §1

AgSla1-D1-D2 = biological target: AgSla1-D1-D2
Summary of the method: as §1

AgSla1-D3 = biological target: AgSla1-D3
Summary of the method: as §1

CaAbp1-D1 = biological target: CaAbp1-D1
Summary of the method: as §1

CaAbp1-D2 = biological target: CaAbp1-D2
Summary of the method: as §1

CaBbc1 = biological target: CaBbc1
Summary of the method: as §1

CaBem1-D1 = biological target: CaBem1-D1
Summary of the method: as §1

CaBzz1-D1 = biological target: CaBzz1-D1
Summary of the method: as §1

CaBzz1-D2 = biological target: CaBzz1-D2
Summary of the method: as §1

CaCyk3 = biological target: CaCyk3
Summary of the method: as §1

CaFus1 = biological target: CaFus1
Summary of the method: as §1

CaHof1 = biological target: CaHof1
Summary of the method: as §1

CaHse1 = biological target: CaHse1
Summary of the method: as §1

CaLsb1 = biological target: CaLsb1
Summary of the method: as §1

CaLsb4 = biological target: CaLsb4
Summary of the method: as §1

CaMyo5 = biological target: CaMyo5
Summary of the method: as §1

CaNbp2 = biological target: CaNbp2
Summary of the method: as §1

CaRvs167 = biological target: CaRvs167
Summary of the method: as §1

CaRvs167-3 = biological target: CaRvs167-3
Summary of the method: as §1

CaSho1 = biological target: CaSho1
Summary of the method: as §1

CaSla1-D1-D2 = biological target: CaSla1-D1-D2
Summary of the method: as §1

CaSla1-D3 = biological target: CaSla1-D3
Summary of the method: as §1

ScAbp1 = biological target: ScAbp1
Summary of the method: as §1

ScBbc1 = biological target: ScBbc1
Summary of the method: as §1

ScBem1-D1 = biological target: ScBem1-D1
Summary of the method: as §1

ScBzz1-D1 = biological target: ScBzz1-D1
Summary of the method: as §1

ScBzz1-D2 = biological target: ScBzz1-D2
Summary of the method: as §1

ScCyk3 = biological target: ScCyk3
Summary of the method: as §1

ScFus1 = biological target: ScFus1
Summary of the method: as §1

ScHof1 = biological target: ScHof1
Summary of the method: as §1

ScHse1 = biological target: ScHse1
Summary of the method: as §1

ScLsb1 = biological target: ScLsb1
Summary of the method: as §1

ScLsb2 = biological target: ScLsb2
Summary of the method: as §1

ScLsb3 = biological target: ScLsb3
Summary of the method: as §1

ScLsb4 = biological target: ScLsb4
Summary of the method: as §1

ScMyo3 = biological target: ScMyo3
Summary of the method: as §1

ScMyo5 = biological target: ScMyo5
Summary of the method: as §1

ScNbp2 = biological target: ScNbp2
Summary of the method: as §1

ScPex13 = biological target: ScPex13
Summary of the method: as §1

ScRvs167 = biological target: ScRvs167
Summary of the method: as §1

ScSho1 = biological target: ScSho1
Summary of the method: as §1

ScSla1-D1-D2 = biological target: ScSla1-D1-D2
Summary of the method: as §1

ScSla1-D3 = biological target: ScSla1-D3
Summary of the method: as §1

SpAbp1-D1 = biological target: SpAbp1-D1
Summary of the method: as §1

SpBbc1 = biological target: SpBbc1
Summary of the method: as §1

SpBzz1-D1 = biological target: SpBzz1-D1
Summary of the method: as §1

## QPQRTAPKPPISAPR
AgAbp1
  SPOT peptide array binding signal intensity: 2
AgBbc1
  SPOT peptide array binding signal intensity: 170
AgBem1-D1
  SPOT peptide array binding signal intensity: 128
AgBzz1-D1
  SPOT peptide array binding signal intensity: 51
AgBzz1-D2
  SPOT peptide array binding signal intensity: 28
AgCyk3
  SPOT peptide array binding signal intensity: 1
AgFus1
  SPOT peptide array binding signal intensity: 11
AgHof1
  SPOT peptide array binding signal intensity: 4.75
AgHse1
  SPOT peptide array binding signal intensity: 14
AgLsb1
  SPOT peptide array binding signal intensity: 0.5
AgLsb4
  SPOT peptide array binding signal intensity: ≤ 0
AgMyo5
  SPOT peptide array binding signal intensity: 327
AgNbp2
  SPOT peptide array binding signal intensity: 1510
AgRvs167
  SPOT peptide array binding signal intensity: 1
AgSho1
  SPOT peptide array binding signal intensity: 4
AgSla1-D1-D2
  SPOT peptide array binding signal intensity: ≤ 0
AgSla1-D3
  SPOT peptide array binding signal intensity: ≤ 0
CaAbp1-D1
  SPOT peptide array binding signal intensity: ≤ 0
CaAbp1-D2
  SPOT peptide array binding signal intensity: 5
CaBbc1
  SPOT peptide array binding signal intensity: 693
CaBem1-D1
  SPOT peptide array binding signal intensity: 73
CaBzz1-D1
  SPOT peptide array binding signal intensity: 1260
CaBzz1-D2
  SPOT peptide array binding signal intensity: 420
CaCyk3
  SPOT peptide array binding signal intensity: 0.5
CaFus1
  SPOT peptide array binding signal intensity: ≤ 0
CaHof1
  SPOT peptide array binding signal intensity: 0.5
CaHse1
  SPOT peptide array binding signal intensity: ≤ 0
CaLsb1
  SPOT peptide array binding signal intensity: 0.5
CaLsb4
  SPOT peptide array binding signal intensity: ≤ 0
CaMyo5
  SPOT peptide array binding signal intensity: 7.5
CaNbp2
  SPOT peptide array binding signal intensity: 1340
CaRvs167
  SPOT peptide array binding signal intensity: ≤ 0
CaRvs167-3
  SPOT peptide array binding signal intensity: 1
CaSho1
  SPOT peptide array binding signal intensity: 14
CaSla1-D1-D2
  SPOT peptide array binding signal intensity: 291
CaSla1-D3
  SPOT peptide array binding signal intensity: 0.5
ScAbp1
  SPOT peptide array binding signal intensity: 8
ScBbc1
  SPOT peptide array binding signal intensity: 268
ScBem1-D1
  SPOT peptide array binding signal intensity: ≤ 0
ScBzz1-D1
  SPOT peptide array binding signal intensity: 4
ScBzz1-D2
  SPOT peptide array binding signal intensity: 15.5
ScCyk3
  SPOT peptide array binding signal intensity: ≤ 0
ScFus1
  SPOT peptide array binding signal intensity: ≤ 0
ScHof1
  SPOT peptide array binding signal intensity: ≤ 0
ScHse1
  SPOT peptide array binding signal intensity: ≤ 0
ScLsb1
  SPOT peptide array binding signal intensity: ≤ 0
ScLsb2
  SPOT peptide array binding signal intensity: ≤ 0
ScLsb3
  SPOT peptide array binding signal intensity: 58
ScLsb4
  SPOT peptide array binding signal intensity: ≤ 0
ScMyo3
  SPOT peptide array binding signal intensity: 699
ScMyo5
  SPOT peptide array binding signal intensity: 613
ScNbp2
  SPOT peptide array binding signal intensity: 2700
ScPex13
  SPOT peptide array binding signal intensity: 131
ScRvs167
  SPOT peptide array binding signal intensity: ≤ 0
ScSho1
  SPOT peptide array binding signal intensity: 6
ScSla1-D1-D2
  SPOT peptide array binding signal intensity: 1730
ScSla1-D3
  SPOT peptide array binding signal intensity: 25.5
SpAbp1-D1
  SPOT peptide array binding signal intensity: 2.5
SpBbc1
  SPOT peptide array binding signal intensity: 10
SpBzz1-D1
  SPOT peptide array binding signal intensity: 260
